Assay results reported in PubChem BioAssay AID1159580 (chemical genetic matrix, 2015).
In all, about 5,500 compounds went through this assay and about 2,000 (36%) were called active. Roughly 18% stayed inconclusive and do not appear here. Rule as the data show it: active = normalized growth mostly below about 0.91 (no sharp cut-off); inconclusive = no clear call, values can overlap the other calls; inactive = mostly above about 0.92. The list shows a part of the results.

Test: chemical genetic growth profiling, strain panel (AID 1159580);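 also: tested at 20 µM; growth read once vehicle control cultures reached saturation at 30 °C; 1 = growth at the plate median or of vehicle wells; lower values mean less growth of the strain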
Details: growth OD

Measured: normalized growth

CC(=O)O[C@@H]1CC2C(C)(C)[C@H](O)C[C@H](O)[C@]2(C)C2CC[C@@]3(C)[C@H](c4ccoc4)OC(=O)[C@H]4O[C@]43[C@@]21C (stereo not given in full)
inactive: S. cerevisiae deletion strains, locus YAL021C, strain ccr4, hits give low values 1.01 | S. cerevisiae deletion strains, locus YAL026C, strain drs2, hits give low values 0.993 | S. cerevisiae deletion strains, locus YAL030W, strain snc1, hits give low values 0.995 | S. cerevisiae deletion strains, locus YBL061C, strain skt5, hits give low values 0.988 | S. cerevisiae deletion strains, locus YBR009C, strain hhf1, hits give low values 0.974 | S. cerevisiae deletion strains, locus YBR021W, strain FUR4, hits give low values 0.959 | S. cerevisiae deletion strains, locus YBR023C, strain chs3, hits give low values 0.985 | S. cerevisiae deletion strains, locus YBR171W, strain sec66, hits give low values 0.986 | S. cerevisiae deletion strains, locus YBR229C, strain ROT2, hits give low values 0.952 | S. cerevisiae deletion strains, locus YBR231C, strain swc5, hits give low values 0.983 | S. cerevisiae deletion strains, locus YBR279W, strain paf1, hits give low values 0.988 | S. cerevisiae deletion strains, locus YCL011C, strain gbp2, hits give low values 0.984 | S. cerevisiae deletion strains, locus YCL016C, strain dcc1, hits give low values 0.996 | S. cerevisiae deletion strains, locus YCL029C, strain bik1, hits give low values 0.987 | S. cerevisiae deletion strains, locus YCL061C, strain MRC1, hits give low values 0.99 | S. cerevisiae deletion strains, locus YCL069W, strain vba3, hits give low values 0.989 | S. cerevisiae deletion strains, locus YCR088W, strain abp1, hits give low values 0.995 | S. cerevisiae deletion strains, locus YDL005C, strain med2, hits give low values 0.985 | S. cerevisiae deletion strains, locus YDL035C, strain GPR1, hits give low values 0.982 | S. cerevisiae deletion strains, locus YDL040C, strain nat1, hits give low values 0.984 | S. cerevisiae deletion strains, locus YDL074C, strain BRE1, hits give low values 0.987 | S. cerevisiae deletion strains, locus YDL101C, strain DUN1, hits give low values 1 | S. cerevisiae deletion strains, locus YDL185W, strain tfp1, hits give low values 0.981 | S. cerevisiae deletion strains, locus YDL192W, strain arf1, hits give low values 0.988 | S. cerevisiae deletion strains, locus YDR001C, strain nth1, hits give low values 0.979 | S. cerevisiae deletion strains, locus YDR069C, strain doa4, hits give low values 0.983 | S. cerevisiae deletion strains, locus YDR101C, strain arx1, hits give low values 0.957 | S. cerevisiae deletion strains, locus YDR137W, strain rgp1, hits give low values 1.03 | S. cerevisiae deletion strains, locus YDR159W, strain sac3, hits give low values 0.968 | S. cerevisiae deletion strains, locus YDR162C, strain NBP2, hits give low values 0.993 | S. cerevisiae deletion strains, locus YDR195W, strain ref2 0.935 | S. cerevisiae deletion strains, locus YDR297W, strain sur2, hits give low values 0.996 | S. cerevisiae deletion strains, locus YDR318W, strain mcm21, hits give low values 0.995 | S. cerevisiae deletion strains, locus YDR334W, strain swr1, hits give low values 0.99 | S. cerevisiae deletion strains, locus YDR335W, strain msn5, hits give low values 0.989 | S. cerevisiae deletion strains, locus YDR388W, hits give low values 0.994 | S. cerevisiae deletion strains, locus YDR392W, strain spt3, hits give low values 0.913 | S. cerevisiae deletion strains, locus YDR502C, strain sam2, hits give low values 1 | S. cerevisiae deletion strains, locus YEL003W, strain gim4, hits give low values 0.987 | S. cerevisiae deletion strains, locus YEL037C, strain rad23, hits give low values 0.987 | S. cerevisiae deletion strains, locus YEL061C, strain CIN8 (second series), hits give low values 0.977 | S. cerevisiae deletion strains, locus YER015W, strain faa2, hits give low values 0.981 | S. cerevisiae deletion strains, locus YER016W, strain bim1, hits give low values 0.99 | S. cerevisiae deletion strains, locus YER110C, hits give low values 0.978 | S. cerevisiae deletion strains, locus YER111C, strain swi4, hits give low values 0.976 | S. cerevisiae deletion strains, locus YER155C, strain BEM2 (second series), hits give low values 0.997 | S. cerevisiae deletion strains, locus YER155C, strain BEM2, hits give low values 1 | S. cerevisiae deletion strains, locus YER167W, strain BCK2, hits give low values 0.98 | S. cerevisiae deletion strains, locus YFR010W, strain ubp6, hits give low values 0.983 | S. cerevisiae deletion strains, locus YGL078C, strain dbp3, hits give low values 1 | S. cerevisiae deletion strains, locus YGL086W, strain mad1, hits give low values 0.996 | S. cerevisiae deletion strains, locus YGL167C, strain pmr1, hits give low values 0.995 | S. cerevisiae deletion strains, locus YGL173C, strain kem1, hits give low values 0.962 | S. cerevisiae deletion strains, locus YGL227W, strain vid30, hits give low values 0.986 | S. cerevisiae deletion strains, locus YGL240W, strain doc1, hits give low values 0.971 | S. cerevisiae deletion strains, locus YGL248W, strain PDE1, hits give low values 1.01 | S. cerevisiae deletion strains, locus YGL253W, strain hxk2, hits give low values 0.955 | S. cerevisiae deletion strains, locus YGR078C, strain PAC10, hits give low values 1.02 | S. cerevisiae deletion strains, locus YGR135W, strain pre9, hits give low values 1.06 | S. cerevisiae deletion strains, locus YGR252W, strain gcn5, hits give low values 1.07 | S. cerevisiae deletion strains, locus YHR013C, strain ard1, hits give low values 0.963 | S. cerevisiae deletion strains, locus YHR027C, strain rpn1, hits give low values 1 | S. cerevisiae deletion strains, locus YHR079C, strain IRE1 (second series), hits give low values 0.987 | S. cerevisiae deletion strains, locus YHR094C, strain hxt1, hits give low values 0.978 | S. cerevisiae deletion strains, locus YHR129C, strain ARP1, hits give low values 0.993 | S. cerevisiae deletion strains, locus YHR142W, strain chs7, hits give low values 0.98 | S. cerevisiae deletion strains, locus YHR200W, strain rpn10, hits give low values 0.983 | S. cerevisiae deletion strains, locus YIL066C, strain RNR3, hits give low values 0.965 | S. cerevisiae deletion strains, locus YIL073C, strain SPO22, hits give low values 0.997 | S. cerevisiae deletion strains, locus YIL125W, strain kgd1, hits give low values 0.946 | S. cerevisiae deletion strains, locus YIR030C, strain dcg1, hits give low values 0.985 | S. cerevisiae deletion strains, locus YJL092W, strain hpr5, hits give low values 0.984 | S. cerevisiae deletion strains, locus YJL095W, strain BCK1 (second series), hits give low values 1 | S. cerevisiae deletion strains, locus YJL095W, strain BCK1, hits give low values 1.05 | S. cerevisiae deletion strains, locus YJL115W, strain asf1, hits give low values 0.984 | S. cerevisiae deletion strains, locus YJL129C, strain trk1, hits give low values 0.979 | S. cerevisiae deletion strains, locus YJL134W, strain LCB3, hits give low values 0.987 | S. cerevisiae deletion strains, locus YJL154C, strain vps35, hits give low values 0.996 | S. cerevisiae deletion strains, locus YJL164C, strain tpk1, hits give low values 0.979 | S. cerevisiae deletion strains, locus YJL166W, strain qcr8, hits give low values 0.99 | S. cerevisiae deletion strains, locus YJL168C, strain set2, hits give low values 0.984 | S. cerevisiae deletion strains, locus YJL187C, strain SWE1 (second series), hits give low values 1.02 | S. cerevisiae deletion strains, locus YJL187C, strain SWE1, hits give low values 1 | S. cerevisiae deletion strains, locus YJR043C, strain POL32, hits give low values 0.963 | S. cerevisiae deletion strains, locus YKL009W, strain mrt4, hits give low values 0.988 | S. cerevisiae deletion strains, locus YKL068W, hits give low values 0.997 | S. cerevisiae deletion strains, locus YKL085W, strain MDH1 (second series), hits give low values 0.994 | S. cerevisiae deletion strains, locus YKL085W, strain MDH1, hits give low values 0.994 | S. cerevisiae deletion strains, locus YKL160W, strain elf1, hits give low values 1.02 | S. cerevisiae deletion strains, locus YKR001C, strain vps1, hits give low values 0.975 | S. cerevisiae deletion strains, locus YKR026C, strain gcn3, hits give low values 0.968 | S. cerevisiae deletion strains, locus YKR091W, strain srl3, hits give low values 0.983 | S. cerevisiae deletion strains, locus YLL001W, strain dnm1, hits give low values 0.984 | S. cerevisiae deletion strains, locus YLL026W, hits give low values 0.986 | S. cerevisiae deletion strains, locus YLL041C, strain sdh2, hits give low values 0.994 | S. cerevisiae deletion strains, locus YLR027C, strain aat2, hits give low values 0.993 | S. cerevisiae deletion strains, locus YLR039C, strain RIC1, hits give low values 1 | S. cerevisiae deletion strains, locus YLR058C, strain SHM2, hits give low values 0.982 | S. cerevisiae deletion strains, locus YLR102C, strain apc9, hits give low values 0.982 | S. cerevisiae deletion strains, locus YLR221C, strain rsa3, hits give low values 0.972 | S. cerevisiae deletion strains, locus YLR258W, strain gsy2, hits give low values 0.995 | S. cerevisiae deletion strains, locus YLR262C, strain YPT6 (second series), hits give low values 1 | S. cerevisiae deletion strains, locus YLR268W, strain sec22, hits give low values 0.976 | S. cerevisiae deletion strains, locus YLR320W, strain mms22, hits give low values 0.986 | S. cerevisiae deletion strains, locus YLR330W, strain CHS5, hits give low values 0.994 | S. cerevisiae deletion strains, locus YLR342W, strain FKS1, hits give low values 0.984 | S. cerevisiae deletion strains, locus YLR357W, strain rsc2, hits give low values 0.987 | S. cerevisiae deletion strains, locus YLR370C, strain arc18, hits give low values 0.994 | S. cerevisiae deletion strains, locus YLR371W, strain rom2, hits give low values 0.959 | S. cerevisiae deletion strains, locus YLR384C, strain iki3, hits give low values 0.994 | S. cerevisiae deletion strains, locus YLR418C, strain cdc73, hits give low values 1.03 | S. cerevisiae deletion strains, locus YML016C, strain PPZ1, hits give low values 0.968 | S. cerevisiae deletion strains, locus YML032C, strain rad52, hits give low values 0.963 | S. cerevisiae deletion strains, locus YML120C, strain ndi1, hits give low values 0.996 | S. cerevisiae deletion strains, locus YML124C, strain tub3, hits give low values 0.975 | S. cerevisiae deletion strains, locus YMR058W, strain fet3, hits give low values 0.989 | S. cerevisiae deletion strains, locus YMR078C, strain ctf18, hits give low values 0.988 | S. cerevisiae deletion strains, locus YMR125W, strain sto1, hits give low values 0.993 | S. cerevisiae deletion strains, locus YMR129W, hits give low values 1.01 | S. cerevisiae deletion strains, locus YMR205C, strain PFK2, hits give low values 0.967 | S. cerevisiae deletion strains, locus YMR223W, strain ubp8, hits give low values 1 | S. cerevisiae deletion strains, locus YMR231W, strain pep5, hits give low values 0.988 | S. cerevisiae deletion strains, locus YMR307W, strain GAS1, hits give low values 0.972 | S. cerevisiae deletion strains, locus YNL067W, strain RPL9B, hits give low values 1.02 | S. cerevisiae deletion strains, locus YNL071W, strain lat1, hits give low values 0.987 | S. cerevisiae deletion strains, locus YNL153C, strain GIM3, hits give low values 1.01 | S. cerevisiae deletion strains, locus YNL209W, strain ssb2, hits give low values 1 | S. cerevisiae deletion strains, locus YNL233W, strain BNI4, hits give low values 1.02 | S. cerevisiae deletion strains, locus YNL248C, strain rpa49, hits give low values 1.01 | S. cerevisiae deletion strains, locus YNL250W, strain rad50, hits give low values 1.02 | S. cerevisiae deletion strains, locus YNL271C, strain bni1, hits give low values 0.988 | S. cerevisiae deletion strains, locus YNL298W, strain CLA4, hits give low values 0.982 | S. cerevisiae deletion strains, locus YNL307C, strain MCK1, hits give low values 0.992 | S. cerevisiae deletion strains, locus YNL322C, strain KRE1 (second series), hits give low values 0.979 | S. cerevisiae deletion strains, locus YNL322C, strain KRE1, hits give low values 0.999 | S. cerevisiae deletion strains, locus YNR049C, strain mso1, hits give low values 0.994 | S. cerevisiae deletion strains, locus YNR052C, strain pop2, hits give low values 1.01 | S. cerevisiae deletion strains, locus YOL006C, strain TOP1, hits give low values 1.05 | S. cerevisiae deletion strains, locus YOL012C, strain htz1 0.767 | S. cerevisiae deletion strains, locus YOL147C, strain pex11, hits give low values 0.991 | S. cerevisiae deletion strains, locus YOR001W, strain rrp6, hits give low values 1.01 | S. cerevisiae deletion strains, locus YOR061W, strain CKA2, hits give low values 0.939 | S. cerevisiae deletion strains, locus YOR069W, strain VPS5, hits give low values 1 | S. cerevisiae deletion strains, locus YOR070C, strain gyp1, hits give low values 0.999 | S. cerevisiae deletion strains, locus YOR080W, strain dia2, hits give low values 0.989 | S. cerevisiae deletion strains, locus YOR083W, strain WHI5, hits give low values 1.02 | S. cerevisiae deletion strains, locus YOR106W, strain vam3, hits give low values 1 | S. cerevisiae deletion strains, locus YOR136W, strain idh2, hits give low values 0.993 | S. cerevisiae deletion strains, locus YOR144C, strain elg1, hits give low values 0.98 | S. cerevisiae deletion strains, locus YOR184W, strain ser1, hits give low values 0.967 | S. cerevisiae deletion strains, locus YOR265W, strain rbl2, hits give low values 0.999 | S. cerevisiae deletion strains, locus YOR270C, strain vph1, hits give low values 0.828 | S. cerevisiae deletion strains, locus YOR290C, strain snf2, hits give low values 0.923 | S. cerevisiae deletion strains, locus YOR316C, strain cot1, hits give low values 0.981 | S. cerevisiae deletion strains, locus YPL051W, strain arl3, hits give low values 1.03 | S. cerevisiae deletion strains, locus YPL055C, strain LGE1, hits give low values 0.957 | S. cerevisiae deletion strains, locus YPL078C, strain atp4, hits give low values 0.999 | S. cerevisiae deletion strains, locus YPL106C, strain sse1, hits give low values 1 | S. cerevisiae deletion strains, locus YPL240C, strain hsp82, hits give low values 1 | S. cerevisiae deletion strains, locus YPR119W, strain clb2, hits give low values 0.994 | S. cerevisiae deletion strains, locus YPR141C, strain kar3, hits give low values 0.982 | S. cerevisiae deletion strains, locus YPR163C, strain tif3, hits give low values 0.975 | S. cerevisiae deletion strains, locus YPR167C, strain met16, hits give low values 0.99 | S. cerevisiae deletion strains, strain wtn01, hits give low values 0.949 | S. cerevisiae strains, strain wild type, hits give low values 0.976
